Source: PubChem BioAssay (Tox21)
Results filed as inconclusive are left out. The source made the active and inactive calls. Unless noted, the call rests on the fitted dose curve; in most records, active means well fitted curve in the direction sought with a large enough effect in the repeat runs; inconclusive means weak or mixed curves; inactive means no such curve, though single readings can be large; an effect the other way counts as inactive or inconclusive.

Tests used:
[1] = qHTS assay to identify small molecule antagonists of the glucocorticoid receptor (GR) signaling pathway - cell viability counter screen (AID 720693); further: nearly all actives have a fitted effect of over 55% in size
[2] = qHTS assay for identifying genotoxic compounds that show differential cytotoxicity against isogenic chicken DT40 cell lines with known DNA damage response pathways - Rad54/Ku70 mutant cell line (AID 743015); further: nearly all actives have a fitted effect of over 60% in size; further: potency means the concentration at half of the fitted maximal effect
[3] = qHTS assay to identify small molecule antagonists of the androgen receptor (AR) signaling pathway - cell viability counter screen (AID 743033; further: nearly all actives have a fitted effect of over 45% in size; further: potency means the concentration at half of the fitted maximal effect)
[4] = qHTS assay to identify small molecule antagonists of the androgen receptor (AR) signaling pathway using the MDA cell line - cell viability counter screen (AID 743041; further: nearly all actives have a fitted effect of over 45% in size)
Outline: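 In this qHTS counter assay, fluorescence intensity after CellTiter-Fluor addition indicated viability of MDA-kb2 AR-luc cells given compounds and R1881 for 16 h at 37C.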

[5] = qHTS assay for identifying genotoxic compounds that show differential cytotoxicity against isogenic chicken DT40 cell lines with known DNA damage response pathways - Rev3 mutant cell line (AID 743014); further: nearly all actives have a fitted effect of over 55% in size; further: potency means the concentration at half of the fitted maximal effect
[6] = target: Androgen receptor (Homo sapiens) (UniProt P10275); test: qHTS assay to identify small molecule agonists of the androgen receptor (AR) signaling pathway using the MDA cell line (AID 743040; further: nearly all actives have a fitted effect of over 20% in size)
Chain of Androgen receptor (Homo sapiens) (P10275 whole entry, looked up): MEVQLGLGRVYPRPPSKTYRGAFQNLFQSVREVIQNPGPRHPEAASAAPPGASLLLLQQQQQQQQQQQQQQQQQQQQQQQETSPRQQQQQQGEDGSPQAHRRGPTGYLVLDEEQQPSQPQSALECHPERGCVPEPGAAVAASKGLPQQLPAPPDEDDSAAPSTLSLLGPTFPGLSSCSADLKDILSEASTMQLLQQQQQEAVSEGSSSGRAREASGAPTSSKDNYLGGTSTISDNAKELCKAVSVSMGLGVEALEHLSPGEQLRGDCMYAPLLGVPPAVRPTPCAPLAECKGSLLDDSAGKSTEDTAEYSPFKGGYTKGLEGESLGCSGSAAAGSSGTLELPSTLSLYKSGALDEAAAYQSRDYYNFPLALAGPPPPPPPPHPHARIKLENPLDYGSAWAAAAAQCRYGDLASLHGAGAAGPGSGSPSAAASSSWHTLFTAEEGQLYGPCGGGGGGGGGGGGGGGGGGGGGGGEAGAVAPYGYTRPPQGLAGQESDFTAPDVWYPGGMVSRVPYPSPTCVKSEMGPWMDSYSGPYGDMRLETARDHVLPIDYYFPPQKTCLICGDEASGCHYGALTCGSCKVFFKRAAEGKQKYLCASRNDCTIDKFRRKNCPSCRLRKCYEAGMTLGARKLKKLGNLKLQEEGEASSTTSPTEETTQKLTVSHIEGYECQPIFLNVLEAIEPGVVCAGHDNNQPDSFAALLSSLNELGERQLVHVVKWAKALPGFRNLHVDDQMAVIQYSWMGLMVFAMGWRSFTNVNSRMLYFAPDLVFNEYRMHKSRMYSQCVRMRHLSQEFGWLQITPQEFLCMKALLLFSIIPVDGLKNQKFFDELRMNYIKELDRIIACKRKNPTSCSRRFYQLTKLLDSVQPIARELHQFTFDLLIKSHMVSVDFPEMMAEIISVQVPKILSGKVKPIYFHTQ
Outline: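 Cell-based luciferase reporter: MDA-kb2, MMTV promoter (AR + GR response elements). 16 h compound exposure at 37C; ONE-Glo, 30 min RT, luminescence.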

[7] = target: Androgen receptor (Homo sapiens) (UniProt P10275); test: qHTS assay to identify small molecule antagonists of the androgen receptor (AR) signaling pathway using the MDA cell line (AID 743042; further: nearly all actives have a fitted effect of over 55% in size; further: potency means the concentration at half of the fitted maximal effect)
Outline: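 MDA-kb2 cells (human breast carcinoma, stably carrying an MMTV-luciferase reporter responsive to AR and GR) were plated at 3,000 cells/well and preincubated 5 hr at 37C, then given compound plus R1881 agonist for 16 h. ONE-Glo luminescence was read.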

[8] = qHTS assay for identifying genotoxic compounds that show differential cytotoxicity against isogenic chicken DT40 cell lines with known DNA damage response pathways - wild type cell line (AID 743012); further: nearly all actives have a fitted effect of over 60% in size; further: potency means the concentration at half of the fitted maximal effect
Outline: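 Endpoint: CellTiter-Glo luminescence, 30 min RT. Cells: wild type DT40, 300/well. Exposure: compounds in DMSO, 40 h, 37 C/5% CO2, after ~0.5 h pre-incubation.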

[9] = target: Androgen receptor (Homo sapiens) (UniProt P10275); test: qHTS assay to identify small molecule antagonists of the androgen receptor (AR) signaling pathway (AID 743035; active means well fitted inhibition curve with a large enough effect in the signal ratio in the repeat runs, not every such curve was filed as active; the % refers to the signal ratio; further: potency means the concentration at half of the fitted maximal effect)
Outline: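 R1881 agonist challenge of a HEK293 UAS-beta-lactamase AR reporter line in the presence of compound (16 h, 37C); signal taken as FRET fluorescence after 2 h with LiveBLAzer B/G substrate at room temperature.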

[10] = target: Androgen receptor (Homo sapiens) (UniProt P10275); test: qHTS assay to identify small molecule agonists of the androgen receptor (AR) signaling pathway (AID 743036; active means well fitted activation curve with a large enough effect in the signal ratio in the repeat runs, with a control signal flat, not every such curve was filed as active; the % refers to the signal ratio)
Outline: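 Following a 4 h settling period, AR-UAS-bla HEK293 cells were dosed with compounds for 16 h at 37C. A 2 h room-temperature incubation with LiveBLAzer B/G FRET substrate preceded the fluorescence measurement.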

Measured: Potency

C=CC(=O)OCCCCO
active: [2] 61.1 µM
inactive: [1] | [3] | [4]

O=Cc1ccc(Cl)cc1Cl
inactive: [1] | [5] | [2] | [3] | [4]

O=C=Nc1ccc(Cl)cc1
inactive: [1] | [3] | [4]
active: [5] 54.5 µM | [2] 27.3 µM

CCCN(CCC)c1c([N+](=O)[O-])cc(S(C)(=O)=O)cc1[N+](=O)[O-]
inactive: [1] | [5] | [3] | [4]

C=COC(C)=O
inactive: [1] | [5] | [2] | [3] | [4]

COc1c(C(C)(C)C)cc([N+](=O)[O-])c(C)c1[N+](=O)[O-]
inactive: [1] | [5] | [2] | [3] | [4]

Brc1ccc(Oc2ccccc2)cc1
inactive: [1] | [5] | [3] | [4]

C=CC(=O)NCNC(=O)C=C
active: [2] 61 µM
inactive: [1] | [6] | [4] | [7]

Nc1ccc(N=Nc2ccc(-c3ccc(N=Nc4c(S(=O)(=O)O)cc5cc(S(=O)(=O)O)c(N=Nc6ccccc6)c(O)c5c4N)cc3)cc2)c(N)c1
inactive: [1] | [2] | [3] | [4]

c1cc2ccc3cccc4ccc(c1)c2c34
active: [8] 71.9 µM | [2] 67.9 µM
inactive: [6] | [7]

CC(C)(C)C(O)C(Oc1ccc(Cl)cc1)n1cncn1 (stereo unspecified)
active: [5] 32.5 µM | [2] 45.8 µM
inactive: [3]

CC(C)(OO)c1ccccc1
active: [5] 27.3 µM | [2] 17.2 µM
inactive: [3] | [4]

O=C1C(=O)c2cccc3cccc1c23
active: [8] 2.73 µM | [5] 1.72 µM | [2] 2.43 µM
inactive: [4]

N#Cc1cc(I)c(O)c(I)c1
inactive: [6]
active: [5] 68.6 µM | [3] 49 µM

II
inactive: [1] | [3] | [9] | [6] | [4] | [7]

OC(c1ccc(Cl)cc1)(c1ccc(Cl)cc1)c1cccnc1
inactive: [10] | [6] | [4]
active: [5] 8.63 µM | [2] 8.63 µM | [3] 54.9 µM | [9] 34.7 µM | [7] 61.1 µM

O=C1NCN(c2ccccc2)C12CCN(CCCOc1ccc(F)cc1)CC2
active: [5] 13.3 µM | [2] 16.8 µM
inactive: [3]

CCCCCC[N+](=O)[O-]
inactive: [1] | [3] | [9] | [10] | [4] | [7]

CCCN(CC1CC1)c1c([N+](=O)[O-])cc(C(F)(F)F)cc1[N+](=O)[O-]
inactive: [8] | [5] | [2] | [3] | [4]

C[N+](C)(C)CCCl
not listed: [1] | [10]
inactive: all other assays above

CO/N=C(/C(=O)OC)c1ccccc1COc1ccccc1C
active: [8] 0.611 µM | [5] 0.969 µM | [2] 0.864 µM | [3] 6.92 µM | [7] 27.3 µM
inactive: [6]
